Activity calls are given as the source filed them.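 Rule for the calls, unless noted: active = inhibition above 50%; inactive = the rest.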
Assay: antimalarial activity against Dd2 strain (AID 2302;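 active = growth inhibition above 50% at the single 2 µM test dose, taken to imply half-maximal potency below 2 µM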;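 note: 0% = DMSO untreated growth and 100% = chloroquine plus artemisinin killed control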)
Conditions: P. falciparum Dd2 in RBCs, LDH growth readout, 72 h; at 2 µM; hits give high values
For `CN1CCN(Cc2cccc(-c3ccc4c(Nc5cc(O)c(Cl)cc5F)ccnc4c3)c2)CC1`, the growth inhibition was 100% (active). With `COc1c(CN2CCOCC2)cccc1-c1cc2c(-c3ccc(C(=O)O)c(C(C)C)c3)ccnc2[nH]1` the growth inhibition was 90% (active). In the case of `CC(=O)Nc1cccc(Nc2nccc(Nc3ccc(Oc4ccccc4)cc3)n2)c1`, the growth inhibition is reported as 99% (active). With `C#CCNC(=O)c1ccc(-c2ccnc(Nc3cccc(CCCN4CCOCC4)c3)n2)s1` the growth inhibition was 45% (inactive). For `CN(c1ccc2c(c1)nc(NCc1ccccc1)n2C)c1ccnc(Nc2ccc(CS(C)(=O)=O)cc2)n1`, the growth inhibition was 69% (active). With `CN(C)CC(O)COc1ccc(Nc2ncc([N+](=O)[O-])c(Nc3ccccc3O)n2)cc1` (stereo not drawn) the growth inhibition was 20% (inactive). For `N=C(N)c1ccc(Nc2nc(Nc3ccc(-c4ccccc4)cc3)ncc2[N+](=O)[O-])cc1`, the growth inhibition was 35% (inactive). With `CC(=O)c1ccc(NC(=O)Nc2ccc(N(C)c3ccnc(Nc4cccc(CS(C)(=O)=O)c4)n3)cc2)cc1` the growth inhibition was 98% (active). In the case of `N#Cc1cnc(Nc2ccc(Oc3ccccc3)cc2)nc1Nc1cccc(S(N)(=O)=O)c1`, the growth inhibition is reported as 86% (active). For `Cc1ccc(Nc2nc3cc(Nc4ccnc(Nc5cccc(CS(C)(=O)=O)c5)n4)ccc3o2)cc1`, the growth inhibition was 81% (active). For `O=C(O)c1cccnc1Sc1ccc(Cl)cc1`, the growth inhibition was 4% (inactive). In the case of `CC(=O)Nc1nc(C)c(-c2csc(Nc3ccc(Cl)cc3)n2)s1`, the growth inhibition is reported as 93% (active). With `COc1cccc(Nc2nccc(-c3c(-c4cccc(NC(=O)c5c(F)cccc5F)c4)nn4ccccc34)n2)c1` the growth inhibition was 98% (active). With `CN(c1ccc(NC(=O)Nc2cc(C(F)(F)F)ccc2F)cc1)c1ccnc(NCCN2CCOCC2)n1` the growth inhibition was 73% (active). With `COc1cccc(-n2ncc3c(N/N=C/c4ccc(CN(C)CCN(C)C)cc4)ncnc32)c1` the growth inhibition was 91% (active). For `Nc1ncc(-c2cccc(F)c2)cc1-c1nc2ccc(F)cc2[nH]1`, the growth inhibition was 88% (active). In the case of `CS(=O)(=O)Cc1cccc(Nc2ncc(Cl)c(Nc3cccnc3C(N)=O)n2)c1`, the growth inhibition is reported as 97% (active). With `COc1c(CN2CCCC2)cccc1-c1cc2c(-c3ccc(C(=O)O)c(C(C)C)c3)ccnc2[nH]1` the growth inhibition was 98% (active). In the case of `CN(c1ccc(NC(=O)Nc2cccc(Cl)c2)cc1)c1ccnc(N)n1`, the growth inhibition is reported as 40% (inactive). With `CC(=O)Nc1ccc(Nc2ncc([N+](=O)[O-])c(Nc3ccccc3C(N)=O)n2)cc1` the growth inhibition was 97% (active). With `CN(c1ccc2c(c1)nc(NCc1ccc(F)cc1)n2C)c1ccnc(Nc2ccc(CS(C)(=O)=O)cc2)n1` the growth inhibition was 79% (active). In the case of `CCN(CC)CCCNc1nccc(N(C)c2ccc(NC(=O)Nc3cc(C(F)(F)F)ccc3F)cc2)n1`, the growth inhibition is reported as 19% (inactive). With `NS(=O)(=O)c1cccc(Nc2nccc(-c3cnn4ncccc34)n2)c1` the growth inhibition was 89% (active). With `CN1CCC(NC(=O)c2cccc(Nc3cc(Nc4cccc(Br)c4)ncn3)c2)CC1` the growth inhibition was 6% (inactive). For `CCN(CC)CCNC(=O)c1ccc(Nc2ncc([N+](=O)[O-])c(Nc3ccccc3OC)n2)cc1`, the growth inhibition was 58% (active). In the case of `O=C(Cc1ccc(Nc2nccc(Nc3cccc4[nH]ncc34)n2)cc1)Nc1ccc(C(F)(F)F)cc1`, the growth inhibition is reported as 69% (active). With `Cc1ccc(S(=O)(=O)Nc2ccc(Nc3nccc(Nc4cccc5[nH]ncc45)n3)cc2)cc1` the growth inhibition was 5% (inactive). With `Oc1cc(-c2nc(-c3ccccc3)[nH]c2-c2ccncc2)ccc1Cl` the growth inhibition was 91% (active). With `CN(c1ccc(NC(=O)Nc2cc(C(C)(C)C)on2)cc1)c1ccnc(NCCN2CCOCC2)n1` the growth inhibition was 18% (inactive). For `COc1ccc(-c2cnn3ccc(Nc4cc(OC)c(OC)c(OC)c4)nc23)cc1OC`, the growth inhibition was 100% (active). For `O=C(NCCN1CCCCC1)c1cccc(Nc2nccc(Nc3ccc(Oc4ccccc4)cc3)n2)c1`, the growth inhibition was 86% (active). In the case of `O=c1[nH]ccc2nc(N[C@@H]3CCNC3)nc(Nc3ccc4c(c3)S(=O)(=O)CC4)c12`, the growth inhibition is reported as 99% (active). In the case of `Cc1cc(Nc2nc(Nc3cccc(Cl)c3)nc3ccccc23)n[nH]1`, the growth inhibition is reported as 95% (active). With `C(=N\Nc1nccc2sc(-c3ccccc3)cc12)/c1cccnc1` the growth inhibition was 10% (inactive). With `Cn1nc(-c2ccc(NC(=O)Nc3ccc4ccccc4c3)c(F)c2)c2cnc(NCCN3CCOCC3)nc21` the growth inhibition was 3% (inactive). With `Cn1cnc2c(Nc3ccncc3)nc(-c3ccc4c(c3)OCO4)nc21` the growth inhibition was 2% (inactive). In the case of `Cc1ccc(O)cc1Nc1ccnc2cc(-c3cccc(CNCCS(C)(=O)=O)c3)ccc12`, the growth inhibition is reported as 100% (active). In the case of `Fc1cc(Cl)ccc1Nc1ccnc2cc(-c3ccc(CNCCN4CCOCC4)o3)ccc12`, the growth inhibition is reported as 100% (active). For `N=C(N)c1ccc(Nc2nccc(Nc3nc(-c4ccccc4)cs3)n2)cc1`, the growth inhibition was 75% (active).

Assay: human hepatoma cell viability loss – ATP luminescence, cytotoxicity control for P. falciparum antimalarial project, primary screen (AID 2303);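 note: 0% = DMSO wells and 100% = digitonin-killed cells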
Conditions: HepG2 viability, 24-48 h, at 10 µM, hits give high values
With `CN1CCN(Cc2cccc(-c3ccc4c(Nc5cc(O)c(Cl)cc5F)ccnc4c3)c2)CC1` the inhibition was -1% (inactive). For `COc1c(CN2CCOCC2)cccc1-c1cc2c(-c3ccc(C(=O)O)c(C(C)C)c3)ccnc2[nH]1`, the inhibition was 44% (inactive). In the case of `CC(=O)Nc1cccc(Nc2nccc(Nc3ccc(Oc4ccccc4)cc3)n2)c1`, the inhibition is reported as 15% (inactive). For `C#CCNC(=O)c1ccc(-c2ccnc(Nc3cccc(CCCN4CCOCC4)c3)n2)s1`, the inhibition was 54% (active). With `CN(c1ccc2c(c1)nc(NCc1ccccc1)n2C)c1ccnc(Nc2ccc(CS(C)(=O)=O)cc2)n1` the inhibition was 61% (active). For `CN(C)CC(O)COc1ccc(Nc2ncc([N+](=O)[O-])c(Nc3ccccc3O)n2)cc1` (stereo not drawn), the inhibition was 47% (inactive). In the case of `N=C(N)c1ccc(Nc2nc(Nc3ccc(-c4ccccc4)cc3)ncc2[N+](=O)[O-])cc1`, the inhibition is reported as 11% (inactive). With `CC(=O)c1ccc(NC(=O)Nc2ccc(N(C)c3ccnc(Nc4cccc(CS(C)(=O)=O)c4)n3)cc2)cc1` the inhibition was 86% (active). In the case of `N#Cc1cnc(Nc2ccc(Oc3ccccc3)cc2)nc1Nc1cccc(S(N)(=O)=O)c1`, the inhibition is reported as 74% (active). For `Cc1ccc(Nc2nc3cc(Nc4ccnc(Nc5cccc(CS(C)(=O)=O)c5)n4)ccc3o2)cc1`, the inhibition was 55% (active). With `O=C(O)c1cccnc1Sc1ccc(Cl)cc1` the inhibition was 5% (inactive). With `CC(=O)Nc1nc(C)c(-c2csc(Nc3ccc(Cl)cc3)n2)s1` the inhibition was 14% (inactive). With `COc1cccc(Nc2nccc(-c3c(-c4cccc(NC(=O)c5c(F)cccc5F)c4)nn4ccccc34)n2)c1` the inhibition was 35% (inactive). In the case of `CN(c1ccc(NC(=O)Nc2cc(C(F)(F)F)ccc2F)cc1)c1ccnc(NCCN2CCOCC2)n1`, the inhibition is reported as 67% (active). In the case of `COc1cccc(-n2ncc3c(N/N=C/c4ccc(CN(C)CCN(C)C)cc4)ncnc32)c1`, the inhibition is reported as 29% (inactive). In the case of `Nc1ncc(-c2cccc(F)c2)cc1-c1nc2ccc(F)cc2[nH]1`, the inhibition is reported as 54% (active). With `CS(=O)(=O)Cc1cccc(Nc2ncc(Cl)c(Nc3cccnc3C(N)=O)n2)c1` the inhibition was 56% (active). With `COc1c(CN2CCCC2)cccc1-c1cc2c(-c3ccc(C(=O)O)c(C(C)C)c3)ccnc2[nH]1` the inhibition was 56% (active). For `CN(c1ccc(NC(=O)Nc2cccc(Cl)c2)cc1)c1ccnc(N)n1`, the inhibition was 75% (active). For `CC(=O)Nc1ccc(Nc2ncc([N+](=O)[O-])c(Nc3ccccc3C(N)=O)n2)cc1`, the inhibition was 42% (inactive). In the case of `CN(c1ccc2c(c1)nc(NCc1ccc(F)cc1)n2C)c1ccnc(Nc2ccc(CS(C)(=O)=O)cc2)n1`, the inhibition is reported as 48% (inactive). With `CCN(CC)CCCNc1nccc(N(C)c2ccc(NC(=O)Nc3cc(C(F)(F)F)ccc3F)cc2)n1` the inhibition was 96% (active). With `NS(=O)(=O)c1cccc(Nc2nccc(-c3cnn4ncccc34)n2)c1` the inhibition was 39% (inactive). In the case of `CN1CCC(NC(=O)c2cccc(Nc3cc(Nc4cccc(Br)c4)ncn3)c2)CC1`, the inhibition is reported as 25% (inactive). With `CCN(CC)CCNC(=O)c1ccc(Nc2ncc([N+](=O)[O-])c(Nc3ccccc3OC)n2)cc1` the inhibition was 59% (active). In the case of `O=C(Cc1ccc(Nc2nccc(Nc3cccc4[nH]ncc34)n2)cc1)Nc1ccc(C(F)(F)F)cc1`, the inhibition is reported as 12% (inactive). With `Cc1ccc(S(=O)(=O)Nc2ccc(Nc3nccc(Nc4cccc5[nH]ncc45)n3)cc2)cc1` the inhibition was 57% (active). For `Oc1cc(-c2nc(-c3ccccc3)[nH]c2-c2ccncc2)ccc1Cl`, the inhibition was 64% (active). In the case of `CN(c1ccc(NC(=O)Nc2cc(C(C)(C)C)on2)cc1)c1ccnc(NCCN2CCOCC2)n1`, the inhibition is reported as 51% (active). In the case of `COc1ccc(-c2cnn3ccc(Nc4cc(OC)c(OC)c(OC)c4)nc23)cc1OC`, the inhibition is reported as 57% (active). With `O=C(NCCN1CCCCC1)c1cccc(Nc2nccc(Nc3ccc(Oc4ccccc4)cc3)n2)c1` the inhibition was 50% (active). For `O=c1[nH]ccc2nc(N[C@@H]3CCNC3)nc(Nc3ccc4c(c3)S(=O)(=O)CC4)c12`, the inhibition was -4% (inactive). In the case of `Cc1cc(Nc2nc(Nc3cccc(Cl)c3)nc3ccccc23)n[nH]1`, the inhibition is reported as 9% (inactive). For `C(=N\Nc1nccc2sc(-c3ccccc3)cc12)/c1cccnc1`, the inhibition was -9% (inactive). With `Cn1nc(-c2ccc(NC(=O)Nc3ccc4ccccc4c3)c(F)c2)c2cnc(NCCN3CCOCC3)nc21` the inhibition was 62% (active). For `Cn1cnc2c(Nc3ccncc3)nc(-c3ccc4c(c3)OCO4)nc21`, the inhibition was 19% (inactive). In the case of `Cc1ccc(O)cc1Nc1ccnc2cc(-c3cccc(CNCCS(C)(=O)=O)c3)ccc12`, the inhibition is reported as 9% (inactive). For `Fc1cc(Cl)ccc1Nc1ccnc2cc(-c3ccc(CNCCN4CCOCC4)o3)ccc12`, the inhibition was 13% (inactive). With `N=C(N)c1ccc(Nc2nccc(Nc3nc(-c4ccccc4)cs3)n2)cc1` the inhibition was 13% (inactive).

Source: PubChem BioAssay
